According to PubChem BioAssay AID720566 (Broad Institute, 2013):
Results with a measured potency or affinity are listed apart. The source made the active and inactive calls.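 Rule for the calls: active = in all runs, an absorbance decrease of 25% or more of the average positive control decrease; inconclusive = runs conflict, with both active and inactive results; inactive = all runs inactive, opposite-direction effects included.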

Target: Protein disulfide-isomerase A6 (Homo sapiens) (UniProt Q15084)
Sequence (Q15084 whole entry, looked up): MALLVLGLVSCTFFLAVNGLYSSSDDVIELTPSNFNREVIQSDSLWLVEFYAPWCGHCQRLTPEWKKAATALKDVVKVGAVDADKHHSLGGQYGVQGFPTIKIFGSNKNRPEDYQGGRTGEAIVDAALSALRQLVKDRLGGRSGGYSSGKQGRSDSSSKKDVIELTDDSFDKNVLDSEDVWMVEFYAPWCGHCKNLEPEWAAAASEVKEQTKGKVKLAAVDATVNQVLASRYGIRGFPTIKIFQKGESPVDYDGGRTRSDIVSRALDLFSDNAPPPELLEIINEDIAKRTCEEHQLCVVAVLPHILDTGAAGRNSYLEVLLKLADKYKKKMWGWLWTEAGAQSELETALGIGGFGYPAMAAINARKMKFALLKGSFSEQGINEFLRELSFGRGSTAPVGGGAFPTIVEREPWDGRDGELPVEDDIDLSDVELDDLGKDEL
Experiment: inhibitors of ERp5-mediated insulin aggregation, dose response, biochemical, turbidity, absorbance 650 nm, cherry-picked samples (AID 720566);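 note: negative values mean less insulin aggregation so ERp5 inhibition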

| Compound | outcome |
| --- | --- |
| C[C@H](CO)N1C[C@H](C)[C@@H](CN(C)S(=O)(=O)c2ccc(Oc3ccccc3)cc2)OCc2cnnn2CCCC1=O | inactive |
| COCC(=O)N(C)C[C@@H]1Oc2cc(C#CC(C)(C)O)ccc2S(=O)(=O)N([C@H](C)CO)C[C@@H]1C | inactive |
| Cc1ccc(S(=O)(=O)N2CCN(C(=O)CCc3nc4ccccc4c(=O)[nH]3)CC2)c(C)c1 | inactive |
| CC(C)CC#Cc1cnc2c(c1)C(=O)N([C@H](C)CO)C[C@H](C)[C@H](CN(C)Cc1ccccc1C(=O)O)O2 | inactive |
| CCC(=O)Nc1ccc2c(c1)C(=O)N(C)[C@H]1CC[C@@H](CC(=O)NCC3CC3)O[C@H]1CO2 | inactive |
| COCC#Cc1cnc2c(c1)C(=O)N([C@@H](C)CO)C[C@H](C)[C@@H](CN(C)C(=O)NC1CCCC1)O2 | inactive |
| O=C1[C@@H](c2ccccc2)CC[C@@H]2C=CC[C@H]3CCN1[C@@H]32 | inactive |
| C[C@@H]1CN([C@@H](C)CO)C(=O)c2cc(C#CC3(O)CCCC3)cnc2O[C@H]1CN(C)C(=O)Cc1cccnc1 | inactive |
| COc1ccc2c3c([nH]c2c1)[C@H](CO)N(C(=O)C1CCOCC1)CC31CCN(Cc2nccs2)CC1 | inactive |
| COc1ccc2c3c([nH]c2c1)[C@@H](CO)N(C(=O)c1ccc(F)cc1)CC31CCN(C(=O)Nc2cccc(F)c2)CC1 | inactive |
| COCCNC(=O)C[C@@H]1C[C@H]2c3cc(NC(=O)NC4CCCC4)ccc3O[C@H]2[C@@H](CO)O1 | inactive |
| CCN1[C@@H]2c3ccc(-c4ccccc4)c(=O)n3C[C@@H]2[C@@H](CO)[C@@H]1C(=O)NCC(F)(F)F | inactive |
| C[C@@H]1CN([C@H](C)CO)S(=O)(=O)c2ccc(-c3ccc(F)cc3)cc2O[C@@H]1CN(C)CC1CC1 | inactive |
| COCCNC(=O)c1ccccc1NS(=O)(=O)c1ccc(C)c([N+](=O)[O-])c1 | inactive |
| O=C(NN=c1c(=O)c2ccccc2c1=O)c1ccccc1 | inactive |
| CN(C)C(=O)C[C@@H]1C[C@H]2c3cc(NS(C)(=O)=O)ccc3O[C@H]2[C@@H](CO)O1 | inactive |
| Cc1cc(C(=O)Nc2cccc3c2O[C@@H](CN(C)S(=O)(=O)c2ccc(Cl)cc2)[C@@H](C)CN([C@@H](C)CO)C3=O)n(C)n1 | inactive |

| Compound | outcome |
| --- | --- |
| COc1ccc(NC(=O)Nc2ccc3c(c2)C(=O)N([C@H](C)CO)C[C@H](C)[C@@H](CN(C)C(=O)C2CCCCC2)OCCCC[C@H](C)O3)cc1 | inactive |
| Cc1cccc(S(=O)(=O)N(C)C[C@H]2OCc3cnnn3CCCC(=O)N([C@@H](C)CO)C[C@H]2C)c1 | inactive |
| Cc1ccc(S(=O)(=O)N(C)C)cc1NC(=O)COC(=O)C1(c2ccccc2)CC1 | inactive |
| O=C(C[C@@H]1C[C@H]2c3cc(NS(=O)(=O)c4ccccc4)ccc3O[C@H]2[C@H](CO)O1)NC1CCCCC1 | inactive |
| C[C@@H]1CN([C@@H](C)CO)C(=O)c2cc(NS(=O)(=O)c3ccccc3)ccc2O[C@H]1CN(C)C(=O)Nc1ccc2c(c1)OCO2 | inactive |
| COc1ccc(S(=O)(=O)Nc2ccc3c(c2)C(=O)N([C@H](C)CO)C[C@H](C)[C@H](CN(C)C(=O)Nc2ccccc2)O3)cc1 | inactive |
| C[C@@H]1CN([C@@H](C)CO)C(=O)c2cccc(NS(=O)(=O)c3ccc(F)cc3)c2O[C@H]1CN(C)S(=O)(=O)c1ccccc1 | inactive |
| COC(=O)C[C@H]1C[C@H]2c3cc(NC(=O)Cc4ccncc4)ccc3O[C@H]2[C@H](CO)O1 | inactive |
| C[C@H](CO)N1C[C@H](C)[C@@H](CN(C)S(=O)(=O)c2cn(C)cn2)Oc2ccc(NC(=O)c3ccncc3)cc2CC1=O | inactive |
| O=C(COC(=O)CCc1nc2ccccc2c(=O)[nH]1)Nc1c(Cl)cccc1C(F)(F)F | inactive |
| CCC(=O)Nc1ccc2c(c1)OC[C@H](C)N(Cc1cccnc1)C[C@H](C)[C@H](OC)CN(C)C2=O | inactive |
| CCc1csc(CCNC(=O)C2CCC(=O)N(CCc3cccc(F)c3)C2)n1 (stereo not drawn) | inactive |
| O=C(Cc1ccc(NC(=O)C2CCCN(C(=O)C3CC3)C2)cc1)Nc1cccc(C(=O)N2CCCCC2)c1 (stereo not drawn) | inactive |
| C[C@@H]1CN([C@H](C)CO)C(=O)Cc2cc(NC(=O)c3ccncc3)ccc2O[C@H]1CN(C)S(=O)(=O)c1cn(C)cn1 | inactive |
| CCC(=O)N(C)C[C@H]1Oc2cc(-c3ccc(C#N)cc3)ccc2S(=O)(=O)N([C@@H](C)CO)C[C@@H]1C | inactive |
| CCN(CC)S(=O)(=O)c1ccc2c(c1)N(CC(=O)NCCN1CCOCC1)C(=O)CO2 | inactive |
